Compound activity deposited in PubChem BioAssay by National Center for Advancing Translational Sciences (NCATS).
KB-3-1 cytotox: KB-3-1 parental cell cytotoxicity. KB-3-1 viability, CellTiter-Glo ATP luminescence, 72 h. Potency, µM (series often up to 46.1 µM), most hits filed as cytotoxic. actives 1.4% (n = 400,000); also: potency is read from the fitted curve at half-maximal effect; nearly all actives have a fitted effect of over 60% in size
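Cells are dispensed, compounds pinned in, plates held at 37 °C for 72 h, then CellTiter-Glo is added and luminescence read after 10 minutes. Cell line: parental KB-3-1 in phenol-red-free DMEM, 10% FBS.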
HT1080 IDH1KD tx: toxicity to HT-1080 IDH1 knockdown cells (counter line); HT-1080 IDH1 knockdown viability, ATP luminescence, 48 h; Potency, µM (top dose mostly 46.1 µM), for the others: at the top dose activity, negative = toxicity, most hits filed as cytotoxic; actives 2% (n = 360,000);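 also: potency is read from the fitted curve at half-maximal effect; 0% = DMSO wells and -100% = cell-free medium wells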
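CellTiter-Glo luminescence after 48 h compound exposure at 37 degrees C of IDH1-knockdown HT-1080 cells in 5% FBS RPMI. %Activity scaled between DMSO wells and cell-free media wells, with curves fitted and assigned curve classes.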
HT1080-NT tox: kills 2HG-producing HT-1080-NT fibrosarcoma cells | HT-1080-NT fibrosarcoma viability, CellTiter-Glo ATP luminescence, 48 h | actives 1.6% (n = 360,000) | Potency, µM (top dose mostly 46.1 µM), for inactives: at the top dose activity, negative = less viability, actives largely listed as cytotoxic;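 also: NT is the 2HG producing partner of a matched IDH1 knockdown line; potency is read from the fitted curve at half-maximal effect; 0% = DMSO-treated cells and -100% = media-only wells without cells; nearly all actives have a fitted effect of over 55% in size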
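Viability by CellTiter-Glo luminescence after 48 h compound exposure at 37C of HT-1080-NT cells (750/well, RPMI, 5% FBS). % activity scaled between DMSO wells and medium-only wells, then curve-fitted and categorized by curve class.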
IL1B secr inh: inflammasome signaling inhibition, IL-1 beta readout; THP-1 LPS/ATP IL-1B secretion, AlphaLISA, 16 h; active compounds read low; activity change, % at 57.5 µM; actives 4.7% (n = 360,000); in the data active = activity change below about -50%; inconclusive = mostly about -30% to -49%
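Secreted IL-1B measured by AlphaLISA bead assay after 16 h compound exposure of THP-1 cells; compounds (final up to 57.5 uM) added 1 h before LPS (250 ng/mL) and ATP (1.25 mM) stimulation; lower signal means less secretion.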
KB-V1 cytotox: KB-V1 MDR subline cytotoxicity | KB-V1 MDR cells viability, CellTiter-Glo, 72 h | Potency, µM (highest dose often 46.1 µM), actives largely listed as cytotoxic | AID 1347076 | actives 3.4% (n = 400,000); also: potency is read from the fitted curve at half-maximal effect; nearly all actives have a fitted effect of over 60% in size
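Drug-selected KB-V1 cells, grown in DMEM lacking phenol red with 10% FBS, receive compound titrations; after three days at 37 degrees C, surviving cell ATP is quantified by CellTiter-Glo luminescence and responses normalized and curve-fitted.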
Active calls of the source: *; i = inactive; ? = inconclusive; · = not tested or not shown. The list is not random: actives were taken first. Their share in the collection is about 8.8%. Unless noted, calls follow the shape of the dose curve; as a rule, active = well fitted curve in the direction sought with a large enough effect; inconclusive = small, poorly fitted or top-dose-only effect, or another doubt; inactive = no such curve, though single readings can be large; an effect the other way counts as inactive or inconclusive. Unless noted, % is scaled to controls: 0 for no effect and ±100 for the full control effect.

SMILES	KB-3-1 cytotox	HT1080 IDH1KD tx	HT1080-NT tox	IL1B secr inh	KB-V1 cytotox
CC(C)C[C@H](NC(=O)c1[nH]cnc1C(=O)N[C@H](C)c1ccccc1)C(=O)OC(C)(C)C	?	?	?	-55*	?
CCOC(OCC)c1cc2ccccc2cn1	i	5%	17%	34	i
CC(C)n1c(CNC(=O)c2ccccc2F)nnc1SCC(=O)c1ccc(F)cc1	i	8%	-1%	22	i
Cc1ccc(-n2c(=O)c3c4c(sc3n(Cc3ccccc3C)c2=O)CCC4)cc1C	i	·	·	·	i
CN(C)CC(O)COC(c1ccccc1)c1ccccc1 (stereo not drawn)	i	0%	-3%	-19	i
CNC(=O)c1cc(NC(=O)CCn2nc(-c3ccc(C)cc3)c3ccccc3c2=O)ccc1OC	i	-6%	17%	-50*	i
COc1ccc(-c2ccc(C(=O)NCc3ccco3)c3occc23)c(C)c1	i	?	?	-53*	?
O=C(Cc1ccc([N+](=O)[O-])cc1)N/N=C/c1ccc([N+](=O)[O-])o1	?	?	?	11	?
Cc1ccccc1C(=O)Nc1ccc(C(=O)N/N=C/c2ccc(O)cc2)cc1	i	?	8.2µM*	-99*	i
COC(=O)c1ccc(C(=O)OC)c(NC(=S)N2CC(C)CC(C)C2)c1 (stereo not drawn)	i	9%	14%	-12	15µM*
COC(=O)c1ccc(C(c2c(C)n(C)n(-c3ccccc3)c2=O)c2c(C)n(C)n(-c3ccccc3)c2=O)cc1	i	9%	11%	19	i
COc1ccc(OC)c(CNc2ncc(-c3ccc(Cl)cc3)n2C)c1	i	·	·	·	i
CCOC(=O)c1[nH]c2ccc(OC)cc2c1NC(=S)N1CCN(c2ccccc2OC)CC1	8.2µM*	13µM*	?	-3	?
O=C(Nc1ccccc1)OCC1COC(c2ccccc2)(c2ccccc2)O1 (stereo not drawn)	i	11%	-1%	-69*	i
CC(C)C(NC(=O)OCc1ccccc1)C(=O)NC1CCCCC1 (stereo not drawn)	?	-12%	-1%	-7	?
Cc1cc(=O)[nH]c(NN=Cc2cc(Br)ccc2O)n1	?	?	-22%	?	0.58µM*
CCC1=C(c2ccc(C)cc2)S(=O)(=O)N=C1N1CCC(C(=O)NCCCN2CCCCC2C)CC1 (stereo not drawn)	i	1%	4%	-12	i
CC[N+](C)(CC)CCOC(=O)C(O)(c1ccccc1)C1CCCCC1 (stereo not drawn)	i	19%	?	-55*	i
COc1ccc(/C=N/Nc2nonc2N)c(OC)c1	?	11%	2%	-22	4.1µM*
Cc1ccc2c(c1)c1c(n2CC(O)Cn2nc(C)c(Br)c2C)C(=O)CCC1 (stereo not drawn)	i	-4%	-2%	0	i
Cc1cccc(OCc2nnc(SCC(=O)O)n2-c2ccccc2)c1	i	-6%	-6%	-26	i
CC(C)c1ccc(-c2nnc3n(CCc4ccccc4)c(=O)c4ccccc4n23)cc1	i	·	·	·	i
COc1cccc(/C=N/Nc2nc3ccccc3[nH]2)c1O	5.8µM*	12µM*	?	-55*	?
O=C(Nc1ccc(F)cc1)N1CCN(c2nc3ccccc3s2)CC1	i	-15%	?	-53*	i
Cc1ccc2[nH]c(=O)c(C(c3nnnn3Cc3ccccc3)N3CCc4ccccc43)cc2c1 (stereo not drawn)	i	-20%	-22%	29	?
SMILES	KB-3-1 cytotox	HT1080 IDH1KD tx	HT1080-NT tox	IL1B secr inh	KB-V1 cytotox
CC(C)C[C@H]1CN(CCCC[C@H]2CNC(=O)C(=O)N2CCC2CCCCC2)C(=O)C(=O)N1CCc1ccccc1	?	29%	26%	?	i
COc1ccc(Nc2ncc(C(=O)N3CCN(c4ccc(F)cc4)CC3)c3ccccc23)cc1	?	-10%	-15%	-59*	?
CC(=O)N1N=C(c2ccc3ccccc3c2)OC1(C)C	?	3%	0%	10	18µM*
COCCOc1ccc(C(F)(F)F)cc1NC(=O)CN1C(=O)NC2(CCc3ccccc32)C1=O (stereo not drawn)	i	2%	-7%	-20	i
Cc1cc(C(=O)Nc2ccc(Cl)cc2)c2ccccc2n1	i	-29%	-21%	1	i
O=[N+]([O-])c1cccc(/C=N\N2CCN(Cc3ccccc3Cl)CC2)c1	i	-2%	-2%	-68*	i
COc1ccc(S(=O)(=O)N2CCC(C(=O)NCCOc3ccccc3F)CC2)cc1OC	i	-10%	2%	8	23µM*
c1cn(CCCNC2CCCCCCC2)cn1	i	12%	4%	-7	i
CC(C)N(Cc1nc(-c2ccccc2)no1)S(=O)(=O)c1ccccc1	i	-6%	-8%	-20	i
O=[N+]([O-])c1c(Nc2cccc(O)c2)cc(Cl)c2nonc12	18µM*	8.2µM*	5.2µM*	-96*	?
Cc1cccc2nc(CSc3nc4ccc([N+](=O)[O-])cc4[nH]3)c(Br)n12	?	-25%	-11%	-14	12µM*
Cc1cccnc1NC1(C(F)(F)F)N=C2SCCN2C1=O (stereo not drawn)	i	0%	-1%	-4	i
Nc1cc(-c2ccc(Br)cc2)nn1S(=O)(=O)c1cccc2nsnc12	?	?	-15%	-65*	i
COc1ccc(S(=O)(=O)N(CC(=O)Nc2ccccc2Br)Cc2ccccc2)cc1	16µM*	·	·	·	?
O=c1c(CN2CCN(c3ccccn3)CC2)coc2ccccc12	i	10%	10%	0	i
COc1ccc(CN(C)CC(O)COC(c2ccccc2)c2ccccc2)c(OC)c1OC (stereo not drawn)	i	?	23µM*	·	i
S=C(NCc1ccccc1)NC1CCCc2ccccc21 (stereo not drawn)	i	-7%	-24%	-57*	?
O=c1c2ccccc2c2ccccc2c(=O)n1Nc1ccccc1	i	13µM*	?	1	i
CCC(=O)N(CCC(c1ccccc1)c1ccco1)Cc1cccs1 (stereo not drawn)	i	?	-5%	-7	?
O=C(Nc1ccccc1NS(=O)(=O)c1ccc(F)cc1)C1CCC1	i	-10%	-11%	40	?
COc1ccc(C2=NN(C(=O)CN3CCCC3)C(c3ccc(OC)cc3)C2)cc1 (stereo not drawn)	i	-5%	-1%	-62*	?
O=C1N=C(N2C=CC(=C3C=CNC=C3)C=C2)/C(=C/N=NC(=O)c2ccccc2)S1	i	9%	5%	28	i
CCN(CC)c1ccc(/C=N/Nc2nc(C)cc(=O)[nH]2)c(O)c1	1.2µM*	?	-17%	91	?
Cc1cc(C)c2nc(NNC(=O)c3cc(=O)c4ccccc4o3)sc2c1	i	-11%	-7%	-12	i
COC(=O)CSc1ncnc2c(C)csc12	i	5%	12%	-13	i
COC(=O)c1c(NC(=O)CSc2n[nH]c(N)n2)sc(C)c1C	i	-5%	-12%	-11	i
